# Pf growth 96h: inhibits malaria parasite growth, 96 h; P. falciparum luciferase reporter growth, 96 h; Potency, µM (titrated, usually from 28.7 µM), for the others: at the top dose activity change, negative = inhibition, hits mostly inhibitors; 320,000 compounds, 6.9% hits; AID 504834; active = well fitted inhibition curve with a large enough effect; inconclusive = small, poorly fitted or top-dose-only effect, or another doubt; inactive = no such curve, though single readings can be large or run the other way; note: potency is the fitted concentration of half-maximal effect; % is set by controls: 0 for no effect and ±100 for the full control effect
#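 P. falciparum expressing integrated firefly luciferase grown in erythrocytes (2% hematocrit, 0.05% parasitemia final) with compounds for 96 hours at 37 C, 5% CO2. Growth inhibition read as loss of luminescence after adding luciferase detection reagent.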
# NS1 function inh: inhibitors of influenza NS1 protein function; 270,000 compounds, 0.4% hits; Potency, µM (doses to about 46.1 µM), for inactives: at the highest dose activity, positive = more growth; note: potency is the fitted concentration of half-maximal effect; actives are rising curves; nearly all actives have a fitted effect of over 50% in size
#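 A cell-based growth assay was used: compounds that relieve NS1-induced slow growth of budding yeast raise OD600. Assay medium was yeast nitrogen base with ammonium sulphate and -URA supplement, pH 6.0, with 2% galactose.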
# CHX counter: counter-screen for Shiga toxin inhibitors: cycloheximide protein synthesis inhibition; AID 2314; cell reporter, cycloheximide protein synthesis inhibition counterscreen; 300,000 compounds, 12% hits; max response, %; in the data active = max response mostly above about 13%, no sharp cut-off; inactive = mostly below about 14%; note: read at 38.3 µM for the half of the compounds with a filed dose; 0% is about no effect
# SARS PLpro yeast: inhibitors of SARS-CoV papain-like protease in yeast | 330,000 compounds, 0.19% hits | S. cerevisiae expressing SARS-CoV PLpro, growth rescue | Potency, µM (top dose mostly 32.9 µM), inactives show top-dose activity, positive = growth rescue, actives largely listed as activators | AID 485353; note: potency is the fitted concentration of half-maximal effect; 0% is about no effect; nearly all actives have a fitted effect of over 55% in size
# Pf growth 48h: inhibits P. falciparum growth in the first generation, 48 h | P. falciparum luciferase growth in erythrocytes, 48 h | AID 504832 | Potency, µM (doses to about 28.7 µM), inactives show at the top dose activity change, negative = inhibition, actives largely listed as inhibitors | 310,000 compounds, 5.9% hits; active = well fitted inhibition curve with a large enough effect; inconclusive = small, poorly fitted or top-dose-only effect, or another doubt; inactive = no such curve, though single readings can be large or run the other way; note: potency is the fitted concentration of half-maximal effect; % is set by controls: 0 for no effect and ±100 for the full control effect
#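 Luciferase-expressing parasites in RBCs, 2% Hct / 0.1% parasitemia final; RPMI 1640 + 0.5% Albumax; 37 C, 5% CO2, one generation; luminescence read-out, lower signal = inhibition.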
# Shiga inhibitor: blocks Shiga toxin action in Vero cells. Vero cells, Shiga toxin protein synthesis inhibition reporter. AID 2315. 290,000 compounds, 9.2% hits. inhibition, % at 38.7 µM; in the data active = inhibition mostly above about 28%, no sharp cut-off; inactive = mostly below about 43%; note: 0% is about no effect
# * = called active by the depositor; ? = inconclusive; nt = no result shown; ! = repeats disagree. This is a sample that favours compounds with a hit; in the whole collection about 21% have one here. Unless noted, calls come from the whole dose curve.
SMILES,Pf growth 96h,NS1 function inh,CHX counter,SARS PLpro yeast,Pf growth 48h,Shiga inhibitor
CCn1c2ccccc2c2nc3cc(OC)c(OC)cc3nc21,3.29µM*,-15.9%,2.1,-30.1%,30.1%,-15.5
O=C1NC(=O)c2cc(Nc3ccccc3)c(Nc3ccccc3)cc21,nt,?,-6.1,nt,nt,-11.2
COc1ccc(NC(=O)CN2CCC(n3c(C)nc4cc(F)ccc43)CC2)c(OC)c1,3.6%,1.5%,-4.7,9.9%,?,-18.8
CCn1nc(C(=O)Nc2cccc(S(=O)(=O)N3CCCC3)c2)c2ccccc2c1=O,?,nt,nt,10.0%,13.1µM*,nt
CC(Oc1ccc(F)cc1)C(=O)Nc1cc(S(=O)(=O)N2CCCCC2)ccc1N1CCOCC1 (stereo unspecified),9.28µM*,nt,nt,-1.1%,8.28µM*,nt
Cc1cc(CN2CCCCC2)c(O)c(CN2CCCCC2)c1,nt,-5.3%,nt,nt,nt,nt
O=C1/C(=C/c2ccc(O)cc2)CCc2ccc([N+](=O)[O-])cc21,14.4%,-8.7%,-0.8,5.9%,25.3%,28.8
C=C1CCN([C@H](C(=O)NCc2ccccc2)C(C)C)S(=O)(=O)c2ccccc21,11.7µM*,3.3%,-2.9,0.4%,?,-3.8
O=[N+]([O-])c1cccnc1NCc1cccs1,?,nt,-1.0,1.3%,-8.2%,14.8
CCOc1ccc(CCNC(=O)c2ccc(CNS(=O)(=O)c3ccccc3)cc2)cc1OCC,8.28µM*,20.6%,-1.2,5.7%,?,14.7
COC(=O)CC(=O)CSc1nc2c(cc1C#N)CCC2,nt,nt,18.0*,1.4%,37.0%,54.5*
CCNC(=O)CC1C(=O)N(c2ccc(F)cc2)C(=O)N1CCc1ccc(OC)cc1 (stereo unspecified),0.9%,-0.1%,-4.6,-7.1%,12.0%,-4.5
C/C(=N\NC(=O)c1ccccc1NC(=O)c1ccc(Cl)cc1)c1ccncc1,?,nt,-16.2,-22.0%,132.7%,-14.8
O=C(CCC1CCCCC1)NNC(=O)c1cnccn1,?,5.2%,-4.1,?,13.1µM*,-5.2
CC(C)c1ccc(/C=N/NC(=O)c2ccccn2)cc1,311.5%,-36.8%,31.5*,-1.1%,93.9%,13.0
CCn1c(/C=C2\C(=O)N(C(C)C)c3ccccc32)nc2ccccc2c1=O,?,-6.3%,-1.9,-1.6%,3.7µM*,-8.7
Cn1cc(Br)c(C(=O)NNC(=O)c2ccc(Cl)cc2)n1,-0.5%,-8.3%,39.2*,-5.4%,73.2%,34.8
COCCN(CCOC)C(=O)COC(=O)c1cc([N+](=O)[O-])ccc1Cl,-3.6%,4.4%,-0.5,0.2%,-12.6%,-9.7
CC(C)c1ccc(OCC(=O)N2CCN(C(=O)c3ccco3)CC2)cc1,?,9.5%,-3.6,0.7%,3.5%,-12.6
CC(=O)c1sc2nc(=O)c(C)nn2c1C,3.7µM*,1.4%,-4.2,6.1%,12.8%,1.9
CCNc1nc(-c2ccc(OC(F)F)cc2)c(C)s1,68.4%,nt,40.8*,3.3%,2.8%,124.0*
Cc1ccc(C(=O)NN2C(=O)C3C4c5ccccc5C(c5ccccc54)C3C2=O)cc1 (stereo unspecified),-103.1%,11.0%,-0.8,6.2%,-2.7%,-9.7
Oc1ccc(C23CC4CC(CC(C4)C2)C3)cc1O,7.38µM*,-63.4%,3.9,-8.4%,5.22µM*,4.3
CCCOc1ccc(C(=O)C(CN2CCCC2)c2ccccc2)cc1 (stereo unspecified),?,-54.3%,5.8,-36.0%,10.4µM*,-5.0
CCCCC(=O)N1CCN(c2nc(-c3ccc(F)cc3)cs2)CC1,?,?,6.6,0.3%,8.9%,9.6
SMILES,Pf growth 96h,NS1 function inh,CHX counter,SARS PLpro yeast,Pf growth 48h,Shiga inhibitor
O=C(Oc1cccc(NC(=O)c2ccco2)c1)c1cccc(S(=O)(=O)N2CCCC2)c1,3.3%,10.1%,18.0*,-1.5%,31.8%,24.9
Cc1cc(C(=O)NCC(c2ccco2)N2CCCC2)c2ccccc2n1 (stereo unspecified),10.4µM*,nt,nt,-2.5%,?,nt
Cc1cc(=O)oc2c(C)c(OCC(=O)N3CCN(C(=O)C4COc5ccccc5O4)CC3)ccc12 (stereo unspecified),9.28µM*,15.7%,-5.2,3.7%,10.4µM*,-2.8
CCN1CCN(c2ccc(S(=O)(=O)N3CCCCC3)cc2NC(=O)C(C)Oc2ccc(F)cc2)CC1 (stereo unspecified),-23.9%,nt,nt,-2.7%,8.28µM*,nt
OCCCCNCc1cc(Br)ccc1OCc1ccccc1F,27.1%,8.3%,-0.2,0.9%,?,-3.8
CCc1cccc(CC)c1NC(=S)NCCc1c(C)[nH]c2ccc(C)cc12,10.4µM*,?,7.2,?,?,23.4
Cc1ccc(NCc2ccccc2O)cc1,nt,3.0%,30.4*,-5.3%,2.9%,71.8*
O=C(Nc1nc2ccccc2s1)C1CCN(S(=O)(=O)c2cc([N+](=O)[O-])ccc2Cl)CC1,?,-1.9%,20.7*,-1.3%,?,49.7*
Brc1ccc(-c2nc3ncccn3c2Nc2ccc3c(c2)OCCO3)o1,23.6%,6.5%,28.8,9.5%,nt,15.3
O=C1C(Cc2ccccc2)NC(=S)N1c1ccccc1 (stereo unspecified),0.3%,1.2%,-1.1,-1.3%,?,-6.7
Cc1cc2c(NCCc3ccccc3)ncnc2s1,-0.9%,-70.5%,24.8*,-8.2%,13.8%,64.7*
Cc1ccc(-c2csc(NC(=O)CN3CC(C)OC(C)C3)n2)cc1 (stereo unspecified),?,6.6%,-2.9,2.8%,-15.0%,-7.8
CC[n+]1c(/C=C2\C=C(C)CC(C)(C)C2)sc2ccccc21,?,-12.3%,-2.6,0.9%,0.329µM*,-9.2
COc1ccc(N/C=C2/Sc3ccccc3NC2=O)cc1,1.5%,nt,44.2*,0.0%,239.9%,87.9*
Cc1ccc(Nc2cc(C)nc(-c3ccccc3)n2)cc1,7.4%,-41.0%,41.9*,-5.8%,174.2%,91.0*
O/C(=C\c1ccc2ccccc2n1)c1ccncc1,130.8%,nt,nt,1.0%,163.7%,nt
C=CCn1c(=NC(=O)c2cccc(N3C(=O)CCC3=O)c2)sc2cccc(OC)c21,?,2.8%,-3.2,2.9%,-18.3%,-5.6

# Screening results (PubChem BioAssay)
